For test [1], the target named is CCAAT/enhancer-binding protein beta (Homo sapiens) (UniProt P17676). In words: ATG_C_EBP_CIS: Attagene CIS-FACTORIAL HepG2 Assay for human CCAAT/Enhancer Binding Protein (C/EBP) beta (AID 2282927). Conditions: HepG2 Attagene cis-factorial transcription factor reporter; actives raise or lower the signal. The procedure, abridged:
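HepG2 transiently transfected with multiplexed reporter units under cis-regulatory promoters reporting endogenous C/EBPb activity. After 24 h exposure, reporter mRNA assayed by RT-PCR, fluorescent labelling, HpaI digestion and capillary electrophoresis; bidirectional fitting versus DMSO.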

Test [2] in a line: ATG_CMV_CIS: Attagene CIS-FACTORIAL HepG2 Assay for human CMV (Internal Marker) (AID 2282928).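 Also: endpoint acts as a background internal control marker rather than a target.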 The conditions noted are these: HepG2 CMV promoter reporter, transcription factor profiling; actives raise or lower the signal. The gist of the method:
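Fluorescence intensity of RT-PCR-derived reporter fragments, resolved by capillary electrophoresis, gives the signal. HepG2 liver cells bearing transfected cis-element reporters were treated 24 h; activity in either direction was fit relative to DMSO-treated controls.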

The nature of test [3]: ATG_DR4_LXR_CIS: Attagene CIS-FACTORIAL HepG2 Assay for human Liver X Receptor (LXR), DR4 submotif (AID 2282929). The conditions noted are these: HepG2 Attagene DR4 cis-reporter, mRNA transcription; actives raise or lower the signal. The procedure, abridged: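 Measures endogenous transcription factor activity via a DR4-driven reporter transcript in human HepG2 cells. Compounds incubated 24 h; mRNA quantified by RT-PCR and capillary electrophoresis, analysed as gain or loss of signal versus DMSO.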

Test [4] deals with Aryl hydrocarbon receptor (Homo sapiens) (UniProt P35869). Description: ATG_Ahr_CIS: Attagene CIS-FACTORIAL HepG2 Assay for human Aryl Hydrocarbon Receptor (Ahr) (AID 2282930). The conditions noted are these: HepG2 AhR cis-factorial reporter transcription; actives raise or lower the signal. The procedure, abridged:
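HepG2 cells transiently transfected with cis-element-driven multiplexed reporter units; endogenous AhR activity read as reporter mRNA 24 h after dosing, via RT-PCR, 6-FAM labelling, HpaI digestion and capillary electrophoresis. Bidirectional fit relative to DMSO.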

Test [5] is described as follows: ATG_AP_1_CIS: Attagene CIS-FACTORIAL HepG2 Assay for human Activator Protein 1 (AP-1) (AID 2282931). Conditions: HepG2 Attagene cis-factorial AP-1 reporter mRNA; actives raise or lower the signal. The procedure, abridged:
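Bidirectional concentration-response fitting against DMSO controls. Underlying signal: reporter mRNA from cis-promoter constructs in transiently transfected HepG2, measured after 24 h by RT-PCR and capillary electrophoresis.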

Test [6] can be described thus: ATG_AP_2_CIS: Attagene CIS-FACTORIAL HepG2 Assay for human Activator Protein 2 (AP-2) (AID 2282932). Conditions: HepG2 AP-2 cis-reporter, Attagene transcription factor profiling; actives raise or lower the signal. The procedure, abridged: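 Liver-derived HepG2 line, cis-reporter system measuring endogenous factors; 24 h dosing; reporter mRNA detected by fluorescent RT-PCR and capillary electrophoresis.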

The nature of test [7]: ATG_BRE_CIS: Attagene CIS-FACTORIAL HepG2 Assay for human Bone Morphogenetic Protein (BMP) Response Element (BRE) (AID 2282933). The conditions noted are these: HepG2 BMP response element reporter, Attagene transcription factor profiling; actives raise or lower the signal. The gist of the method: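 Transient MRTU transfection of human HepG2 liver cells; 24 h compound treatment; total RNA isolated, reverse-transcribed, PCR-amplified, 6-FAM labelled, HpaI-cut, capillary electrophoresis. DMSO = negative control/baseline, bidirectional fit.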

In test [8] the target is Transcription factor E2F1 (Homo sapiens) (UniProt Q01094). Description: ATG_E2F_CIS: Attagene CIS-FACTORIAL HepG2 Assay for human E2F Transcription Factor 1 (AID 2282935). The conditions noted are these: HepG2 Attagene cis-reporter, E2F reporter RNA transcripts; actives raise or lower the signal. The gist of the method:
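Liver-derived HepG2 cells expressing transfected promoter-driven reporter units received test chemical for 24 hours. Signal gains or losses were fitted bidirectionally against DMSO.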

In test [9] the target is Retinoic acid receptor alpha (Homo sapiens) (UniProt P10276). Description: ATG_DR5_RAR_CIS: Attagene CIS-FACTORIAL HepG2 Assay for human Retinoic Acid Receptor Alpha (RARE), DR5 submotif (AID 2282934).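 As to AC50: reporter responds to endogenous RAR alpha beta and gamma in HepG2 not RARA alone.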 The conditions noted are these: HepG2 Attagene cis-factorial RARE DR5 reporter, mRNA; actives raise or lower the signal. The procedure, abridged: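 HepG2 cells transiently transfected with multiplexed reporter units; DR5 cis-element drives reporter through endogenous transcription factors. After 24 h dosing, reporter mRNA quantified by RT-PCR, fluorescent labeling, HpaI digestion and capillary electrophoresis; bidirectional fitting versus DMSO.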

The source made the active and inactive calls. The calls were made as follows: active = hit-call score of the fitted dose curve at least 0.9, where 1 is the maximum; inactive = score below 0.9.

Broadly, the AC50 is the concentration at which the activity in the assay is half-maximal.

Aryl hydrocarbon receptor (Homo sapiens), sequence (P35869 whole entry, looked up): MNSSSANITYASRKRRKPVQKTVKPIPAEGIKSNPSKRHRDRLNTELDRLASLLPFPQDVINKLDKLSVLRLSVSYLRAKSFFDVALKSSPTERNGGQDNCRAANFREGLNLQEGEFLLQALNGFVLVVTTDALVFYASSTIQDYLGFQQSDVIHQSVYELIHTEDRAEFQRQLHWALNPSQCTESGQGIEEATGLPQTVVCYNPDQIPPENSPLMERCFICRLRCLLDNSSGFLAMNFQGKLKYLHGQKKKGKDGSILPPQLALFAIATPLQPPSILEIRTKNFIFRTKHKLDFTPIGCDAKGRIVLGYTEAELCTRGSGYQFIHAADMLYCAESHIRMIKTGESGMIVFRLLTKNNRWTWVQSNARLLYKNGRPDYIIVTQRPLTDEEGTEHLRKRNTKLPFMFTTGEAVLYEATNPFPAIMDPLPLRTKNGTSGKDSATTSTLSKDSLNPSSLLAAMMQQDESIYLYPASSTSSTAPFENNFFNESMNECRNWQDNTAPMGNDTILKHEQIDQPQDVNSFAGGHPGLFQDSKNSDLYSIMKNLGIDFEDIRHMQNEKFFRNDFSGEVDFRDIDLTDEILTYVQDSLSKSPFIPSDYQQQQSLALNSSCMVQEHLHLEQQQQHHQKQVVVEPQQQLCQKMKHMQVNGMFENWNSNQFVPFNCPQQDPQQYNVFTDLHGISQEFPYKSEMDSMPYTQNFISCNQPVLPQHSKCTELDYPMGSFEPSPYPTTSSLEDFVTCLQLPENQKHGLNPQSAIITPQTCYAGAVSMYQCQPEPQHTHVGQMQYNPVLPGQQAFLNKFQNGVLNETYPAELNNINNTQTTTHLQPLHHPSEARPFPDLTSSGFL
CCAAT/enhancer-binding protein beta (Homo sapiens), sequence (P17676 whole entry, looked up): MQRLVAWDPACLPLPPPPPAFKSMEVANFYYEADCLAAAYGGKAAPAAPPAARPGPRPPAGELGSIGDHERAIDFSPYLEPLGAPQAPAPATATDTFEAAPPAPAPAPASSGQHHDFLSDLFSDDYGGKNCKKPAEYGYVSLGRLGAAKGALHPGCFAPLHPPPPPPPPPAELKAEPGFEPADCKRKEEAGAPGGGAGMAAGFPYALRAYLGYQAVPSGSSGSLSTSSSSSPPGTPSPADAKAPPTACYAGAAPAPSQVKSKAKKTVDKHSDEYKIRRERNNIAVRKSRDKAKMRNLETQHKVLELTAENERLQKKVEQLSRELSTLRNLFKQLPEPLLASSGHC
Retinoic acid receptor alpha (Homo sapiens), sequence (P10276 whole entry, looked up): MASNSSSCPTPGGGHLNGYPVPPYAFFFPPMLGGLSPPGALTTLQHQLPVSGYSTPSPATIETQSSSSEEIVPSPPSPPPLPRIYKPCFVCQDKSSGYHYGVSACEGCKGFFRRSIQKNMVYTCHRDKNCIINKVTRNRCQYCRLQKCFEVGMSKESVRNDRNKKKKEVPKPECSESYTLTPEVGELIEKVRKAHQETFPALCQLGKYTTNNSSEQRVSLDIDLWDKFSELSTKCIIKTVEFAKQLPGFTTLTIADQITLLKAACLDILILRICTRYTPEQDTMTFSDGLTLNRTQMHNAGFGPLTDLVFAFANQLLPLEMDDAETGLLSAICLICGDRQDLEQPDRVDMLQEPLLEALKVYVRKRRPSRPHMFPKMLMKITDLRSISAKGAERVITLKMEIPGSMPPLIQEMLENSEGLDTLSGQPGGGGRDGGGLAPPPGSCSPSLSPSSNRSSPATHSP
Transcription factor E2F1 (Homo sapiens), sequence (Q01094 whole entry, looked up): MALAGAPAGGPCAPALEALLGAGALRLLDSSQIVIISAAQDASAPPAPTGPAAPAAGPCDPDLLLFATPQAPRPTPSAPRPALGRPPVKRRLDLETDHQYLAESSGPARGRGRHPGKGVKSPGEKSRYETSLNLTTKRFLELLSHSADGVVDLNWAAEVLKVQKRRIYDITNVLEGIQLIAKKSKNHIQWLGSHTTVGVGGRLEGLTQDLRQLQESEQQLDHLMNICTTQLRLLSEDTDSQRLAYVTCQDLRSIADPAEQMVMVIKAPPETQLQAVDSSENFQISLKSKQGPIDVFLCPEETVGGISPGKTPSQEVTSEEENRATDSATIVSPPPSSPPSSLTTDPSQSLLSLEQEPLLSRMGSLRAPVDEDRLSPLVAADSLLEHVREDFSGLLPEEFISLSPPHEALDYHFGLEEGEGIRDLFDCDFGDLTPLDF

On to `CCCCCCCC/C=C\CCCCCCCC(=O)OCC`, for which the outcome in [1], in test [2], in test [3], in test [4], in test [5] and in test [6] was inactive. Further, the molecule was classed as inactive in [7] and in test [8].
Turning to `Oc1ccc2cc(SSc3ccc4cc(O)ccc4c3)ccc2c1`, the AC50 was 131 µM (active) in [1], 26 µM (active) in test [2], 100 µM (active) in test [5] and 57 µM (active) in [7]. Besides, the outcome in test [3], in test [4], in test [6], in test [9] and in test [8] was inactive.
Regarding `COc1ccc(OC)c(N=Nc2c(O)ccc3ccccc23)c1`, the result in test [1], in test [2], in test [3], in test [6], in test [7] and in test [9] was inactive. In test [8], the molecule was called inactive. Moreover, the AC50 in test [4] was 0.51 µM (active).
Regarding `O=Cc1ccccc1S(=O)(=O)O`, the outcome in test [1], in test [2], in test [3], in test [4], in test [5] and in test [6] was inactive. In addition, the molecule was called inactive in [7], in [9] and in test [8].
Take `C[Si](C)(C)O[Si](C)(C)C`: the result in test [1], in test [2], in test [3], in [4], in test [5] and in test [6] was inactive. The result in test [7], in test [9] and in [8] was inactive.
In the case of `O=C1OC(=O)c2c(Br)c(Br)c(Br)c(Br)c21`, the outcome in test [1], in test [2], in test [3], in test [5], in test [6] and in test [7] was inactive. Moreover, the outcome in [9] and in test [8] was inactive.
For `CC(C)(N=C=O)c1cccc(C(C)(C)N=C=O)c1`, the outcome in [1], in test [2], in test [3], in test [4], in [5] and in [6] was inactive. The result in test [7] and in test [8] was inactive.
Turning to `CCCCCCCCCC(=O)OC`, the result in test [1], in test [2], in test [3], in test [6], in test [7] and in test [9] was inactive. Moreover, the call in test [8] was inactive. The AC50 in [4] was 74.7 µM (active).
Consider `OCCCCC(O)CO` (stereo not given), for which the outcome in test [1], in test [2], in test [3], in test [4], in test [5] and in test [6] was inactive. The call in test [7], in [9] and in test [8] was inactive.
With `CCCCCCOCCOCCO`, the result in [1], in test [2], in test [3], in [4], in [5] and in test [6] was inactive. For the same molecule, the call in [7], in test [9] and in test [8] was inactive.
Regarding `CN(C)CCOC(C)(c1ccccc1)c1ccccn1` (stereo not given), the outcome in test [1], in [2], in [3], in [5], in test [6] and in test [7] was inactive. In addition, in test [8], the molecule was called inactive.
Regarding `O=C1CCCC=CCCCCCCCCCC1`, the outcome in test [1], in test [4], in test [6], in test [7], in [9] and in [8] was inactive. The AC50 is 44.1 µM (active) in [2], 33.4 µM (active) in test [3] and 50.3 µM (active) in test [5].
Regarding `Cc1ncc[nH]1`, the result in test [1], in [2], in test [3], in test [4], in [6] and in [7] was inactive. In addition, the call in test [9] and in [8] was inactive.
Consider `CN(C)c1ccncc1`, for which the result in [1], in test [2], in test [3], in [4], in [5] and in test [6] was inactive. Further, the outcome in [7], in [9] and in test [8] was inactive.
Regarding `CCc1cc(Cc2cc(CC)cc(C(C)(C)C)c2O)c(O)c(C(C)(C)C)c1`, the result in test [1], in test [2], in test [4], in test [6] and in [8] was inactive. Further, the AC50 in [3] was 14.8 µM (active); in [5], 9.51 µM (active); in [7], 4.81 µM (active); in [9] it was 2.28 µM (active).
`[Cl][Au]([Cl])[Cl]`: the outcome in test [1], in test [2], in test [3], in test [6], in test [7] and in test [9] was inactive. In addition, the call in test [8] was inactive. Moreover, the AC50 is 39.8 µM (active) in test [4] and 72.6 µM (active) in test [5].
On to `O=C(O)CNc1ccccc1`, for which the outcome in test [1], in test [2], in test [3], in test [5], in test [6] and in [7] was inactive. The result in test [9] and in [8] was inactive. Besides, in test [4], the AC50 was 15.1 µM (active).

Values taken from PubChem BioAssay (EPA / NIEHS).
